Measurements: PubChem BioAssay (NCATS)
Where “and” joins values, the source holds several entries; their conditions need not be identical. Identical values can stand only once. Inconclusive results are not listed. Calls of active or inactive are those of the source. Unless noted, the call rests on the fitted dose curve.

Tests used:
[1] = Cell Viability - Jurkat (AID 426;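 active means dose-dependent loss of cell ATP signal giving a full or clear fitted curve, ranked by lower potency value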; further: potency means the concentration at half of the fitted maximal effect); details: qHTS
Summary of the method: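 qHTS, 1536-well; Jurkat E6-1, 5000 cells/well, complete medium; cpd 40 hr, 37 °C; CellTiter-Glo 20 min RT; luminescence. AC50 by Hill fit.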

[2] = Cell Viability - MRC5 (AID 434); details: MRC5 lung fibroblast viability, qHTS;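 further: potency means the concentration at half of the fitted maximal effect; potency reflects cytotoxicity seen as loss of intracellular ATP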
Summary of the method: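 qHTS cytotoxicity in human lung fibroblast MRC5 cells; 40 hr treatment, 37 °C; cellular ATP by luciferase luminescence; DMSO = 0%, 100 uM tamoxifen = 100% inhibition; Hill-fit AC50.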

[3] = Cell Viability - NIH 3T3 (AID 541; active means well fitted curve in the direction sought with a large enough effect; an effect the other way counts as inactive or inconclusive; further: nearly all actives have a fitted effect of over 25% in size; further: potency means the concentration at half of the fitted maximal effect;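 on activity change, negative = cytotoxicity: plate controls were DMSO alone for no effect and tamoxifen positive control for full effect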); details: NIH 3T3 cell viability, qHTS; activity change, negative = cytotoxicity: at 92.2 µM (top of the series)
Summary of the method: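 Luminescent ATP signal (CellTiter-Glo) served as the viability read-out after NIH 3T3 cells were exposed to compounds over a concentration range for 40 hr at 37 °C. Hill-equation modelling of concentration-response data gave AC50.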

[4] = Cell Viability - LYMP2-022 (AID 987; active means well fitted curve in the direction sought with a large enough effect; an effect the other way counts as inactive or inconclusive;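 further: 0% = DMSO alone and full effect = tetraoctylammonium bromide at 92 µM; nearly all actives have a fitted effect of over 55% in size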); details: LYMP2-022 lymphoblastoid cell viability; series mostly up to 92.2 µM
Summary of the method: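 qHTS: human lymphoblastoid cells 2500/well; 5 hr 37 C; cpd added; 24 hr 37 C; CellTiter-Glo, 30 min RT; luminescence. AC50 via Hill fit; tetraoctylammonium bromide positive ctrl.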

[5] = biological target: Estrogen receptor (Homo sapiens) (UniProt P03372); assay: qHTS assay for small molecule antagonists of estrogen receptor alpha signaling (AID 588513; active means well fitted curve in the direction sought with a large enough effect in the signal ratio, with a control signal flat, not every such curve was filed as active; the % refers to the signal ratio; further: on the % scale 0 is the no-effect control and ±100 the full control effect); details: ER-alpha-UAS-bla HEK293, beta-lactamase ratio, antagonist mode; series mostly up to 76.9 µM
Chain of Estrogen receptor (Homo sapiens) (P03372 whole entry, looked up): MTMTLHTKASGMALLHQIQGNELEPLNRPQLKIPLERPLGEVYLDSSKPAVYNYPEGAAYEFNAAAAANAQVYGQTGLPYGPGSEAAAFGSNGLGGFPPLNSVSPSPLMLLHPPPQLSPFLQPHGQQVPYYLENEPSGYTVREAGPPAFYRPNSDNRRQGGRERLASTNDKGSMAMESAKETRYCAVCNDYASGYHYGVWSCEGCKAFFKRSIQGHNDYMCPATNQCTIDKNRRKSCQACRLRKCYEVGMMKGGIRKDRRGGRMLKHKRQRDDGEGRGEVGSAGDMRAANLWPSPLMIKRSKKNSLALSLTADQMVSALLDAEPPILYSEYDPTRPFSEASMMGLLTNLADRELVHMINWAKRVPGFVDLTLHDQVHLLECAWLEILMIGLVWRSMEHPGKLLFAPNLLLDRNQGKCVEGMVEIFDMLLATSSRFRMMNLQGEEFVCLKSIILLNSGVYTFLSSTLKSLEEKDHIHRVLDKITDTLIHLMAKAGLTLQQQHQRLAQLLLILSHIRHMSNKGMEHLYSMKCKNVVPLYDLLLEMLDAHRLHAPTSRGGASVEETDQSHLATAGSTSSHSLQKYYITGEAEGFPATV
Summary of the method: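 Beta-lactamase reporter, antagonist mode, HEK 293 GripTite cells; 0.5nM E2 stimulus, 18 h, 37 C; CCF4 dye 2 h RT; fluorescence. IC50 and efficacy from Hill fits, normalized to E2 and DMSO.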

[6] = biological target: Glucocorticoid receptor (Homo sapiens) (UniProt P04150); assay: qHTS assay for small molecule antagonists of glucocorticoid receptor signaling (AID 588533; active means well fitted inhibition curve with a large enough effect in the signal ratio, with a control signal flat, not every such curve was filed as active; the % refers to the signal ratio;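 further: cells stimulated with 2 nM dexamethasone as agonist; on the % scale 0 is the no-effect control and ±100 the full control effect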); details: HeLa MMTV-bla, GRE beta-lactamase ratio, antagonist mode, 18 h; series mostly up to 76.8 µM
Chain of Glucocorticoid receptor (Homo sapiens) (P04150 whole entry, looked up): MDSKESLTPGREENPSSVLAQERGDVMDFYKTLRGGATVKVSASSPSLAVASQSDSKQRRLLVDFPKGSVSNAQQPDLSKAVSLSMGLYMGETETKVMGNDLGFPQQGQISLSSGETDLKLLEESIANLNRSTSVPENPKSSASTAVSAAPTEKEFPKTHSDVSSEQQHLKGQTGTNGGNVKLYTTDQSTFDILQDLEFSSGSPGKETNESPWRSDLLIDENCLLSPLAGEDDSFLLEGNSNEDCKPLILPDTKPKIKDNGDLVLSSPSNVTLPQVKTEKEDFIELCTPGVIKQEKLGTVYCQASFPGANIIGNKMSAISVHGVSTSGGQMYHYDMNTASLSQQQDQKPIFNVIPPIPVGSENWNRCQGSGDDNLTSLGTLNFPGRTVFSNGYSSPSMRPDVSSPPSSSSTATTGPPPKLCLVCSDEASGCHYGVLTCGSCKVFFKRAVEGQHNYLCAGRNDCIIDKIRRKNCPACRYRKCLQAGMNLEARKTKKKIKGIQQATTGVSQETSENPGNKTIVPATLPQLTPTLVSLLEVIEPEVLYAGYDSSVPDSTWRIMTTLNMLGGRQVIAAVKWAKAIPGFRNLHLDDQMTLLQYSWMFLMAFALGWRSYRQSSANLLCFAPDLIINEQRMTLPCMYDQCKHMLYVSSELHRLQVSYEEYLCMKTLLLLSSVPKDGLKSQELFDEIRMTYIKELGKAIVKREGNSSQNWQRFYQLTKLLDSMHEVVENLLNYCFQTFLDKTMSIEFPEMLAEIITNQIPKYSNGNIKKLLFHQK
Summary of the method: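 Antagonist-mode qHTS: compound titrations added to GRE-bla HeLa cells, then dexamethasone 2 nM final; 18 h, 37 C. CCF4 FRET fluorescence normalized to dexamethasone and DMSO; IC50 from Hill fit.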

[7] = biological target: Peroxisome proliferator-activated receptor gamma (Homo sapiens) (UniProt P37231); assay: qHTS assay for small molecule agonists of peroxisome proliferator-activated receptor gamma signaling (AID 588536; active means well fitted curve in the direction sought with a large enough effect in the signal ratio, with a control signal flat, not every such curve was filed as active; the % refers to the signal ratio;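 further: 0% = DMSO basal wells and 100% = rosiglitazone at 2 µM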); details: HEK293 PPARg-UAS-bla, beta-lactamase ratio, 16 h, percent of rosiglitazone response, DMSO as zero; series mostly up to 76.7 µM
Chain of Peroxisome proliferator-activated receptor gamma (Homo sapiens) (P37231 whole entry, looked up): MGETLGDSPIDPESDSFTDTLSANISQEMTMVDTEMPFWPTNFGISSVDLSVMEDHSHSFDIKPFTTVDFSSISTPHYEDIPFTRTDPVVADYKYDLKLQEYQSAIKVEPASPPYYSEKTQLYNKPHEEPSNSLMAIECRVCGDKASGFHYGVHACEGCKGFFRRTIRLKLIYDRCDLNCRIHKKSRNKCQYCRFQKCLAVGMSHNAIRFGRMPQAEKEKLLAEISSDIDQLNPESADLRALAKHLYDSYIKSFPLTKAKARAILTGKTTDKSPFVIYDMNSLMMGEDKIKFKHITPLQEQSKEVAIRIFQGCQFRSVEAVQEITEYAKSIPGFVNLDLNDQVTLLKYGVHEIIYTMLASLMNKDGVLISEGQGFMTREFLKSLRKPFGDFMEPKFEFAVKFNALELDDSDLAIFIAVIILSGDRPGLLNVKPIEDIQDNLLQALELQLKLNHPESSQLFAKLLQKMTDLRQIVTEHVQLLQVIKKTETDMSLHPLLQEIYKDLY
Summary of the method: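 HEK293 UAS-bla reporter line, 1% charcoal/dextran FBS; titration, 16 h, 37 C; CCF4 loading 2 h RT; fluorescence 460/530 nm. Normalized to rosiglitazone 2 uM = 100%, DMSO = 0%.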

[8] = biological target: Vitamin D3 receptor (Homo sapiens) (UniProt P11473); assay: qHTS assay for small molecule agonists of vitamin D receptor signaling (AID 588543); details: HEK293T VDR-UAS-bla, beta-lactamase ratio, 16 h; series mostly up to 76.8 µM;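 further: 0% = DMSO basal and 100% = reference agonist control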
Chain of Vitamin D3 receptor (Homo sapiens) (P11473 whole entry, looked up): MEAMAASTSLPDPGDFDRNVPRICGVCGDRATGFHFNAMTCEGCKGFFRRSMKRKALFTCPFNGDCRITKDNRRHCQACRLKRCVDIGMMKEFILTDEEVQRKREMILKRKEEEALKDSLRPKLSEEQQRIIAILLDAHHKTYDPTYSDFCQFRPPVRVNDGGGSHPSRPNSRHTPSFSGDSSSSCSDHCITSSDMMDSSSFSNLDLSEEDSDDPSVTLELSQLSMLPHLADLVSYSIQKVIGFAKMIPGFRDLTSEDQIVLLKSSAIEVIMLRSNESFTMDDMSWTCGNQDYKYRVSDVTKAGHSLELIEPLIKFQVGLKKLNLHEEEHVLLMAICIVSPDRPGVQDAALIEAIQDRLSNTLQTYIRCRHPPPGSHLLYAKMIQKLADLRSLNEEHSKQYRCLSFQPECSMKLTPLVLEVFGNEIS
Summary of the method: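 β-lactamase reporter, VDR-UAS-bla HEK293T, agonist mode. Cells plated 5 h at 37 °C, compound titration 16 h at 37 °C, CCF4 dye 2 h RT, ratio 460/530 nm. Hill fit → EC50, efficacy vs 50 nM 1α,25-(OH)2D3.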

[9] = biological target: Thyroid hormone receptor beta (Homo sapiens) (UniProt P10828); assay: qHTS assay for small molecule agonists of thyroid hormone receptor beta signaling (AID 588545); details: TR-UAS-bla GripTite HEK 293, beta-lactamase ratio, agonist mode, 18 h; series mostly up to 76.7 µM
Chain of Thyroid hormone receptor beta (Homo sapiens) (P10828 whole entry, looked up): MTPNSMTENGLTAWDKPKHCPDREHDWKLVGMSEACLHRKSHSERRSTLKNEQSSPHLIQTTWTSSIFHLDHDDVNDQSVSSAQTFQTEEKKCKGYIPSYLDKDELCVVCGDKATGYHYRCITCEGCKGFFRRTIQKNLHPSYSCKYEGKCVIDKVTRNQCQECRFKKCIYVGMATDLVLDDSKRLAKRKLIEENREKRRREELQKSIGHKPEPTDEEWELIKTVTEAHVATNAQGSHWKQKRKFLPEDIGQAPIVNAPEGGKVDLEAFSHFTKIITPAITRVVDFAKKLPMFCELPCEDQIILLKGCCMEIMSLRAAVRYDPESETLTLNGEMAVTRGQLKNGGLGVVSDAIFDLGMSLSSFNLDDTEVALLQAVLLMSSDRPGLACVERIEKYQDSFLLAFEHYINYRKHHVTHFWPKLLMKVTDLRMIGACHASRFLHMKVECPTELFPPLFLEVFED
Summary of the method: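 Cells (2500/well) were seeded, incubated 4 hrs at 37 C, dosed with a compound series, incubated 18 hrs, loaded with CCF4 dye for 2 hrs at RT, then read for fluorescence. Data were scaled between DMSO (0%) and 10 nM T3 (100%).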

[10] = qHTS assay for small molecule agonists of the antioxidant response element (ARE) signaling pathway measured by Nrf2-dependant transcriptional activity (AID 720636; active means well fitted curve in the direction sought with a large enough effect in the repeat runs; an effect the other way counts as inactive or inconclusive; further: % of control where 0% means no effect); details: ARE-luc HepG2, Nrf2 luciferase reporter, 16 h; series mostly up to 92.4 µM
Summary of the method: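 ARE-luc HepG2 cells carrying an Nrf2-responsive luciferase reporter, in medium with 1% dialyzed FBS, exposed to compound for 16 hr at 37 C, 5% CO2. Luminescence read 30 min after ONE-Glo addition.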

[11] = Cell Viability - H-4-II-E (AID 543; active means well fitted curve in the direction sought with a large enough effect; an effect the other way counts as inactive or inconclusive; further: nearly all actives have a fitted effect of over 35% in size; further: potency means the concentration at half of the fitted maximal effect); details: H-4-II-E rat hepatoma viability; series mostly up to 92.2 µM
Summary of the method: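 Luminescent ATP signal (CellTiter-Glo) served as the viability read-out, with cytotoxicity seen as a concentration-dependent ATP drop. Cells were treated for 40 hours in complete medium. AC50 values derive from Hill-equation modelling.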

[12] = biological target: Bile acid receptor (Homo sapiens) (UniProt Q96RI1); assay: qHTS assay for small molecule agonists of farnesoid X receptor signaling (AID 588527); details: HEK293T FXR-UAS-bla, beta-lactamase ratio, 16 h; stronger effect = higher value;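 further: 0% = vehicle basal and 100% = reference agonist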
Chain of Bile acid receptor (Homo sapiens) (Q96RI1 whole entry, looked up): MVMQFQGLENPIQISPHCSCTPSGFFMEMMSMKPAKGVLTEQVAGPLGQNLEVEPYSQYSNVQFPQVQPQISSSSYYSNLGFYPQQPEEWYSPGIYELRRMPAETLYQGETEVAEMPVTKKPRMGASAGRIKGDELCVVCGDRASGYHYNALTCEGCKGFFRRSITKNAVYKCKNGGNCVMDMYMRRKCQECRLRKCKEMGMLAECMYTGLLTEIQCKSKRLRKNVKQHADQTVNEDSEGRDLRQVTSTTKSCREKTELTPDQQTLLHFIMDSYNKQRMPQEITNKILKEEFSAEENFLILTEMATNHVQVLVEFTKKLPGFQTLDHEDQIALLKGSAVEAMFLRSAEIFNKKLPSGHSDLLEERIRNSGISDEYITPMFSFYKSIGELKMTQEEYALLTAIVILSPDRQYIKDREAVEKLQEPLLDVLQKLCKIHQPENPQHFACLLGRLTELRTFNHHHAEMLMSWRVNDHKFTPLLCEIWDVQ
Summary of the method: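 Quantitative HTS used FXR-UAS-bla HEK293T cells with 16 h compound incubation at 37 C. EC50 values came from concentration-response curves normalized to chenodeoxycholic acid.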

[13] = biological target: Glucocorticoid receptor (Homo sapiens) (UniProt P04150); assay: qHTS assay for small molecule agonists of glucocorticoid receptor signaling (AID 588532; active means well fitted curve in the direction sought with a large enough effect in the signal ratio, with a control signal flat; the % refers to the signal ratio;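 further: 100% = dexamethasone at 0.1 µM and 0% = DMSO only wells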); details: HeLa MMTV-bla, beta-lactamase ratio, agonist, 18 h; stronger effect = higher value; percent of dexamethasone control, DMSO zero
Summary of the method: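 Using MMTV-bla HeLa cells in medium with 1% stripped FBS and 25 mM HEPES, compounds were titrated and incubated overnight-length (18 h). Beta-lactamase cleavage of CCF4 was quantified by dual-emission fluorescence.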

[14] = qHTS assay for small molecule antagonists of peroxisome proliferator-activated receptor delta signaling (AID 588535; active means well fitted inhibition curve with a large enough effect in the signal ratio, with a control signal flat, not every such curve was filed as active; the % refers to the signal ratio;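 on max response: cells co-treated with a PPAR-delta agonist as stimulator during compound exposure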); details: HEK293T PPARd-UAS-bla, beta-lactamase FRET ratio, 18 h; 460 nm channel
Summary of the method: (§1)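 HEK293T PPAR-delta-UAS-bla cells, 4000/well, 2% charcoal/dextran FBS; 5 h 37 C; cpd titration; 18 h 37 C; CCF4 2 h RT; FI 460/530 nm; Hill fit → IC50, efficacy.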

[15] = biological target: Peroxisome proliferator-activated receptor delta (Homo sapiens) (UniProt Q03181); assay: as above; details: HEK293T PPARd-UAS-bla, beta-lactamase FRET ratio, 18 h; series mostly up to 76.7 µM
Chain of Peroxisome proliferator-activated receptor delta (Homo sapiens) (Q03181 whole entry, looked up): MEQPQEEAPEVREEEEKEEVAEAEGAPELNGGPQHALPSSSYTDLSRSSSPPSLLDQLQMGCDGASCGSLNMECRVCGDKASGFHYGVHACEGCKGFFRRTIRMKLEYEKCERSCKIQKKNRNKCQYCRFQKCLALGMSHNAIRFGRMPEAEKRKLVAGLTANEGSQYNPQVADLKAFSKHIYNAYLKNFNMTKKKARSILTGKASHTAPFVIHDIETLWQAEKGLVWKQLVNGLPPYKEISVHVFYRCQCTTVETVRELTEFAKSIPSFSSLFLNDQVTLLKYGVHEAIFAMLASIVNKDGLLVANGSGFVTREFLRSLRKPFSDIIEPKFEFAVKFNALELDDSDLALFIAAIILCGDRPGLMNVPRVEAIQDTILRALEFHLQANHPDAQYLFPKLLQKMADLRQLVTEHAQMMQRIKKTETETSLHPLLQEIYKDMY
Summary of the method: as §1

[16] = Cell Viability - HepG2 (AID 433); details: qHTS;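 further: potency means the concentration at half of the fitted maximal effect; potency for ATP loss meaning cytotoxicity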
Summary of the method: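 ATP luminescence (CellTiter-Glo) after 40 h compound exposure, 37 °C, HepG2, 1500 cells/well, complete medium. Normalized: DMSO = basal, 100 uM tamoxifen = 100% inhibition. AC50 via standard Hill equation.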

[17] = Cell Viability - LYMP2-024 (AID 988; active means well fitted curve in the direction sought with a large enough effect; an effect the other way counts as inactive or inconclusive;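 further: plate controls were DMSO only for no effect and 92 µM tetraoctylammonium bromide for full effect; nearly all actives have a fitted effect of over 60% in size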); details: LYMP2-024 lymphoblastoid cell viability; series mostly up to 92.2 µM
Summary of the method: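 Steps: seed 2500 cells/well, 5 hr 37 C; add compound, 24 hr 37 C; add CellTiter-Glo, 30 min room temperature; read luminescence. AC50 derived by Hill modelling of concentration-dependent ATP loss.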

[18] = qHTS assay for environmental chemicals that activate the Aryl hydrocarbon Receptor (AhR) signaling pathway (AID 651777; active means well fitted curve in the direction sought with a large enough effect; an effect the other way counts as inactive or inconclusive; further: % of control where 0% means no effect; nearly all actives have a fitted effect of over 15% in size); details: 1A2-DRE human hepatoma cells, luciferase, 24 h; activation: stronger effect = higher value
Summary of the method: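 Human hepatoma 1A2-DRE cells stably carrying a DRE/CYP1A2 promoter–luciferase reporter, 1,200 cells/well, exposed to compound 24 hr at 37 C. Luciferase read by One-Glo luminescence after 30 min at room temperature; increased signal marks AhR activation.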

[19] = qHTS assay for small molecule activators of the p53 signaling pathway (AID 651743; active means well fitted activation curve with a large enough effect in the signal ratio, not every such curve was filed as active; the % refers to the signal ratio; further: potency means the concentration at half of the fitted maximal effect; on activation: % of control where 0% means no effect); details: HCT-116 p53RE-bla, beta-lactamase FRET ratio, 16 h; activation: stronger effect = higher value
Summary of the method: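 Read-out is fluorescence intensity from the LiveBLAzer B/G FRET substrate, added for 2 hours at room temperature after HCT-116 p53RE-bla cells had been incubated with compounds for 16 hours at 37 C.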

[20] = biological target: Estrogen receptor (Homo sapiens) (UniProt P03372); assay: qHTS assay for small molecule agonists of estrogen receptor alpha signaling (AID 588514); details: ER-alpha-UAS-bla HEK293, beta-lactamase ratio, 18 h; series mostly up to 76.8 µM;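 further: 0% = vehicle only and 100% = reference agonist; nearly all actives have a fitted effect of over 70% in size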
Summary of the method: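 Cells were plated at 5000/well, incubated 4 hrs at 37 C, dosed with compound titration series, incubated 18 hrs at 37 C, loaded with CCF4 dye for 2 hrs at RT, then fluorescence was read.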

Nc1ccc([N+](=O)[O-])cc1[N+](=O)[O-]
inactive: Potency [1] > 92 µM | Potency [2] > 92 µM | Potency [4] | Potency [5] | outcome [6] | outcome [7] | outcome [8] | Potency [9] | Potency [10]
active: Potency [3] 10 µM

N#CC(O)c1ccccc1 (configuration not stated)
inactive: Potency [1] > 92 µM | Potency [2] > 92 µM | Potency [3] | Potency [11] | Potency [4] | activation [12] -0.559% | activation [13] -0.987% | outcome [6] | outcome [15] | outcome [8] | Potency [9] | Potency [10]
6.88%: max response [14]

O=[N+]([O-])c1ccccc1O
inactive: Potency [1] > 92 µM | Potency [16] > 92 µM | Potency [3] | Potency [11] | Potency [4] | Potency [17] | activation [13] 0.494% | outcome [6] | outcome [7] | Potency [9] | activation [18] 0.0323% | Potency [10]

O=S(=O)(O)F
inactive: Potency [1] > 92 µM | Potency [2] > 92 µM | Potency [11] | Potency [4] | Potency [17] | Potency [5] | activation [12] 0.0183% | outcome [15] | outcome [7] | outcome [8] | Potency [9] | activation [18] 0.54%
7.1%: max response [14]

COC(=O)Nc1nc2ccccc2[nH]1
inactive: Potency [16] > 92 µM | Potency [4] | Potency [17] | outcome [15] | outcome [7] | outcome [8] | Potency [9] | activation [18] 7.05%
active: Potency [1] 3.38 µM | Potency [3] 6.31 µM | Potency [19] 10 µM and 12.6 µM
-45%: max response [14]

ClC(Cl)(Cl)C(Cl)(Cl)Cl
inactive: Potency [1] > 92 µM | Potency [16] > 92 µM | Potency [4] | Potency [17] | Potency [5] | Potency [20] | activation [13] 5.68% | outcome [6] | outcome [7] | outcome [8] | Potency [9] | activation [19] -2.98% | activation [18] 0.18% | Potency [10]

c1ccc(Nc2ccc(Nc3ccccc3)cc2)cc1
91.4%: max response [14]
active: Potency [11] 7.94 µM
inactive: Potency [1] > 92 µM | Potency [16] > 92 µM | activation [12] -1.54% | outcome [15] | outcome [8]

COc1ccc(C=O)cc1
inactive: Potency [1] > 92 µM | Potency [2] > 92 µM | Potency [3] | Potency [11] | Potency [4] | Potency [5] | Potency [20] | activation [13] -0.198% | outcome [6] | outcome [15] | outcome [7] | outcome [8] | activation [19] -1.3% | activation [18] 0.954% | Potency [10]
2.98%: max response [14]
